# Screening results as filed in PubChem.
# The list is not random: actives were taken first. Their share in the collection is about 1.2%.
# Rv3671c protease: Rv3671c serine protease inhibitors, primary screen, biochemical, fluorescence polarization, M. tuberculosis H37Rv; inhibition, % at 5.96 µM; 0.048% of 320,000 active; in the data active means inhibition above about 38%;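 further: extracellular domain of Rv3671c used as enzyme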
# Mtb UGM inh: M. tuberculosis UGM enzyme inhibitors, primary screen, biochemical, fluorescence polarization, single point; UDP-galactopyranose mutase (Mycobacterium tuberculosis (strain ATCC 25618 / H37Rv)), …; purified UGM, fluorescence polarization probe displacement; inhibition, % at 10 µM; 0.06% of 320,000 active; in the data active means inhibition above about 10%, passing the limit was not always enough; inconclusive means no clear call, values can overlap the other calls
# Target sequence (P9WIQ1 whole entry, looked up): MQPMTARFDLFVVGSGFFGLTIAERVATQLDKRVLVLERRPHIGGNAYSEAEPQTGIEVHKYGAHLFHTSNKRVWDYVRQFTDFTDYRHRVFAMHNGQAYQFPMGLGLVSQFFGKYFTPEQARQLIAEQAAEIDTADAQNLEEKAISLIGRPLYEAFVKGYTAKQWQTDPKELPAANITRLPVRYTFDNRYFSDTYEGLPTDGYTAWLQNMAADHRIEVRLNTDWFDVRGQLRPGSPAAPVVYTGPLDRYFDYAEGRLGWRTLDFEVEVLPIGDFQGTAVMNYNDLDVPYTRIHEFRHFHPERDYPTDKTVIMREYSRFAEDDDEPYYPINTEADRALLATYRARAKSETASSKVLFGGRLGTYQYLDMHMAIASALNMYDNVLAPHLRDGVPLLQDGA
# PrP UTR inh: inhibition of PrP 5' UTR reporter expression | cell-based PrP 5' UTR mRNA reporter, plate reader | inhibition, % (concentration not given with the values) | 0.35% of 340,000 active | AID 488862, 2010; in the data active means inhibition above about 52%
# FadD28 FP inh: inhibitors of FadD28 bisubstrate probe binding, primary screen, biochemical, fluorescence polarization, single point; Mycobacterium tuberculosis FadD28 fatty-acid-AMP ligase; inhibition, % at 12.5 µM; 0.22% of 360,000 active; in the data active means inhibition above about 8.5%, passing the limit was not always enough; inconclusive means no clear call, values can overlap the other calls
# SSB-PriA inh: inhibitors of Klebsiella pneumoniae PriA binding to SSB C-terminal tail, primary screen, biochemical, AlphaScreen; PriA–SSB C-terminal tail interaction (Klebsiella pneumoniae); AlphaScreen SSBct-PriA binding, biotinylated peptide; inhibition, % at 33 µM; 0.6% of 430,000 active; in the data active means inhibition mostly above about 37%, no sharp cut-off; inactive means mostly below about 20%
# PrPC TRFRET: inhibitors of human cell surface prion protein PrPC, primary screen, cell-based, TR-FRET; TR-FRET read-out; inhibition, % at 13.8 µM; 0.43% of 370,000 active; in the data active means inhibition above about 24%
# PrP UTR cherry: prion 5' UTR mRNA inhibition, cherry-pick retest; cell-based prion protein 5' UTR reporter, plate reader; 48% of 1,100 active; shares compounds with PrP UTR inh; inhibition, % at 2.5 µM; in the data active means inhibition above about 54%; inconclusive means no clear call, values can overlap the other calls
# Numbers stand for hits; - = inactive; ? = inconclusive; . = not tested or not shown.
SMILES,Rv3671c protease,Mtb UGM inh,PrP UTR inh,FadD28 FP inh,SSB-PriA inh,PrPC TRFRET,PrP UTR cherry
O=S(=O)(NCCc1ccccc1)c1ccc(F)cc1Br,.,.,53.4,-,-,-,-
COc1ccc2[nH]c(-c3cccc(F)c3)cc(=O)c2c1,-,-,62.2,-,-,-,91.7
CC(=O)N(/N=C1\Sc2ccccc2C1=O)c1ccc(C)cc1C,-,-,57.8,-,.,-,56.2
O=C(O)CCn1cc(C=C2C(=O)NC(=S)NC2=O)c(-c2ccccc2)n1,-,-,74.4,-,-,-,-
CCc1nc2c(sc3cccc(F)c32)c(=O)n1CC(=O)Nc1ccc(Br)cc1,.,.,.,.,-,.,.
CCN(CC)S(=O)(=O)c1ccc(N2CCOCC2)c(NS(=O)(=O)c2ccc(C(C)C)cc2)c1,-,-,-,-,-,-,.
CCCCCC(=O)NC(=S)Nc1ccc(Br)cc1C,-,-,57.2,-,-,-,-
CCS(=O)(=O)N1CCN(CC(C)O)CC1 (centres undefined),.,.,.,.,-,.,.
COc1ccc(Cl)c2sc(N3CCN(C(=O)c4cccc(N5C(=O)CCC5=O)c4)CC3)nc12,.,.,.,.,-,.,.
Cc1nc(COC(=O)c2ccc(S(=O)(=O)N3CCCC3)cc2)cs1,-,-,89.4,-,-,-,-
Cc1ccc(NC(=O)C(=O)NCC2CCN(C3CCCC3)CC2)cc1Cl,.,.,.,.,-,.,.
Cc1cc(C)n(-c2ccc(N3CCC(C(=O)Nc4cnc5ccccc5c4)CC3)nn2)n1,.,.,.,.,-,.,.
CCOC(=O)c1ccc(CO)nc1,.,.,.,.,-,.,.
CN(C)C(=O)c1cc(C(=O)c2c(F)cccc2F)c[nH]1,-,-,67.6,.,-,-,-
Cc1cc(C)nc(Sc2ncnc(N)c2[N+](=O)[O-])n1,-,-,55.8,-,-,-,-
O=c1[nH]c(N2CCN(c3ccccc3F)CC2)nc2c(-c3cccc(F)c3)csc12,.,.,.,.,-,.,.
Cc1ccc2oc(C(=O)Nc3cccc(C(F)(F)F)c3)c(C)c2c1,.,.,.,.,-,.,.
Cc1ccc(C(=O)COC(=O)C2CCC2)cc1,-,-,-,-,-,.,.
O=C(Nc1cnoc1)c1ccc(Br)o1,.,.,.,.,-,.,.
COc1cc2sc3cc(NCCCN4CCOCC4)ccc3c(=O)c2cc1OC,-,-,-,-,-,-,.
COCC(C)n1c(C)cc(C(=O)COC(=O)c2cccn2C)c1C (centres undefined),-,-,66.9,-,-,-,?
O=C(CN1C(=O)c2ccccc2S1(=O)=O)c1ccc(Cl)cc1Cl,-,-,79.2,-,-,-,81.6
Cc1cccc(N2CCN(c3ncnc4scc(-c5ccccc5)c34)CC2)n1,.,.,.,.,-,.,.
COc1ccccc1Nc1nc(NCc2ccco2)c2ccccc2n1,-,-,.,-,-,-,.
CC(Sc1ccc(Cl)cc1)C(=O)Nc1nnc(C(C)C)s1 (centres undefined),.,.,.,.,-,.,.
SMILES,Rv3671c protease,Mtb UGM inh,PrP UTR inh,FadD28 FP inh,SSB-PriA inh,PrPC TRFRET,PrP UTR cherry
Cc1ccc(S(=O)(=O)N2CCc3ccc(NC(=O)C(C)(C)C)cc3C2)cc1,.,.,.,.,-,.,.
COc1cccc(CC(=O)Nc2nnc(Cc3ccc(C)cc3)o2)c1,.,.,.,.,-,.,.
Cn1nc(-c2ccc(F)cc2)cc1C(=O)NC[C@@H](c1ccsc1)N1CCOCC1,.,.,.,.,-,.,.
CCCNC(=O)c1ccc2c(=O)c(O)c(-c3ccc(Cl)c([N+](=O)[O-])c3)[nH]c2c1,-,-,-,-,-,-,.
Cc1ccc([N+](=O)[O-])c(OCCN2C(=O)NC(C)(C)C2=O)c1,-,-,52.9,-,-,-,-
O=C(NC1CC1)c1ccc(-c2nc3ccccc3s2)s1,-,-,65.9,-,-,-,?
Cc1nn(-c2ccccc2)c(N)c1N=Nc1ccccc1,-,-,-,-,-,-,.
NNC(=O)c1ccc(N2CCc3ccccc32)c([N+](=O)[O-])c1,-,-,-,-,-,-,.
O=C(NCCn1nc(-n2cncn2)ccc1=O)Nc1cccs1,.,.,.,.,-,.,.
COC(=O)c1cccc(NC(=O)/C=C/c2ccc3c(c2)OCO3)c1,-,-,65.4,-,-,-,-
Cc1c(C(O)=C2C(=O)C(=O)N(CCCN(C)C)[C@H]2c2ccco2)cnn1-c1ccccc1,.,.,.,.,-,.,.
CCOc1cc(/C=C/C(=O)c2ccc3c(c2)OCCO3)ccc1OCC(=O)N(C)C,-,-,60.4,-,-,-,-
CCCc1c(C(=O)Nc2ccc(C(F)(F)F)cc2)cnn1-c1ccccc1,-,-,65.1,-,-,-,-
O=C(NCCc1ccccc1)c1ccc2c(c1)OCO2,-,-,58.1,-,-,-,?
COc1ccc(S(=O)(=O)Cc2ccc(C(=O)N3CCOCC3)o2)cc1,-,-,70.9,-,-,-,-
O=C(CN1C(=O)c2ccccc2S1(=O)=O)c1ccc(OC(F)F)cc1,-,-,66.6,-,-,.,63.8
CC(=O)NCCc1ccc(C(=O)COC(=O)C2CCCCC2)cc1,-,-,71.9,-,-,-,-
CC(C)c1ccc2oc(-c3cc(N)ccc3O)nc2c1,-,-,63.3,-,-,-,-
CC(=O)c1sc2c(c1OC(=O)c1ccc(Cl)cc1Cl)c(=O)n(-c1ccccc1)c(=S)n2-c1ccccc1,-,-,75.8,-,-,-,62.4
CCc1noc(C)c1C(=O)N(C)CC(=O)Nc1cccc(OC)c1,-,-,88.7,-,-,-,-
COc1ccccc1OCC(=O)Nc1ccc2c(c1)OCC(C)(C)C(=O)N2,.,.,.,.,-,.,.
O=C(CN1C(=O)c2ccccc2S1(=O)=O)c1ccc(F)cc1,-,-,61.8,-,-,-,-
COc1ccc(CCc2cc(OC)c(OC)c(OC)c2)cc1,.,.,57.3,-,-,-,88.1
Nc1ccccc1-c1ccccc1N,-,-,-,-,-,-,.
Cn1nc(CNS(=O)(=O)C2CC2)c2c1CCOC2,.,.,.,.,-,.,.
SMILES,Rv3671c protease,Mtb UGM inh,PrP UTR inh,FadD28 FP inh,SSB-PriA inh,PrPC TRFRET,PrP UTR cherry
CCn1ccnc1CN(C)Cc1cn(-c2cccc(C)c2)nc1-c1cccc(F)c1,-,-,-,-,-,-,.
Cc1ccc(CC(=O)Nc2ccccc2C#N)cc1,.,.,.,.,-,.,.
COc1ccc(CCNC(=O)Cn2cnc3sc(C)c(-c4ccc(F)cc4)c3c2=O)cc1OC,-,-,72.7,-,-,-,?
CC(=O)NN1C(=O)c2ccccc2NC1c1ccc([N+](=O)[O-])o1 (centres undefined),-,-,60.9,-,-,-,-
O=C(COc1ccccc1Cl)Nc1ccc(C(=O)N2CCCCC2)cc1,-,-,-,-,-,-,.
CN(C)c1ccc(/C=C2\SC(N3CCCCC3)=NC2=O)cc1,-,-,56.9,-,-,-,-
O=C1CCc2cc(S(=O)(=O)NCCC3=CCCCC3)cc3c2N1CC3,.,.,.,.,-,.,.
Oc1ccc(Cl)cc1C=Nc1ccccc1Br,-,-,57.4,-,-,-,-
CC1=NN(c2ccccc2)C(=O)/C1=C/C=C/c1ccccc1,-,-,-,-,-,-,.
